Reference: PubChem BioAssay (NCI)
About 83,000 compounds went through this panel and 20% of them were active in at least one assay; those are over-represented in the sample as a whole.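 Cell lines were cultured in 96-well plates, exposed to a single compound concentration, and assessed for percent growth 48 hours later.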 Unmarked numbers belong to inactive results. Activity calls are given as the source filed them. How the source made its calls: active means growth percent below 10; inactive means the rest.

test system: HL-60(TB) leukemia; assay: NCI-60 one-dose screen, 48 h (100 = growth as untreated, 0 = no growth, -100 = all killed); details: 10 µM unless noted

Structure (SMILES)	growth
CCC1CCc2nc3sc(C(=O)Nc4cccc(F)c4)c(N)c3cc2C1 (stereo not given)	23%
O=C(c1ccc(Cl)cc1)c1ccccc1Cl	96.4%
COc1ccc(C2=C(Br)C(=O)c3nc(C)ccc3C2=O)cc1	66.2%
COc1ccc2nccc(/C=C/c3ccnc4ccc(OC)cc34)c2c1	63.5%
Cc1cc2[nH]c(=O)c3c4ncccc4cn3c2cc1C	37.2%
O=C1/C(=C/c2ccccc2F)CNC/C1=C\c1ccccc1F	-42.9% (active)
COc1cc(/C=C/C(=O)c2cccc(-n3cc(-c4ccccc4)[nH]c3=O)c2)ccc1O	3.49% (active)
[Cl-].[Rh+3].c1ccc(-c2ccnc3c2ccc2c(-c4ccccc4)ccnc23)cc1.c1ccc(-c2ccnc3c2ccc2c(-c4ccccc4)ccnc23)cc1.c1ccc(-c2ccnc3c2ccc2c(-c4ccccc4)ccnc23)cc1	99.9%
CCC(C)Oc1cc(/C=N/NC(=O)c2cnn3c2NC(c2ccccc2)C3)ccc1OC (stereo not given)	32.2%
COc1ccc(-c2cc(/C=C/C(=O)c3cc(OC)c(OC)c(OC)c3)[nH]n2)cc1OC	-22.9% (active)
OCCn1cc(-c2nc(-c3c[nH]c4ncccc34)cs2)c2cc(F)ccc21	60.3%
Cc1nc(NC(=O)COc2cccc(/C=C3\COc4ccccc4C3=O)c2)sc1C	-61.4% (active)
CCCCCc1nc2c(c3c1CCCC3)CCCC2	-15.2% (active)
C#CCOc1ccc2ncnc(N3CCN(C(=O)CCl)CC3)c2c1	73.4% [8.25 µM]
O=C(O)c1cccc(S(=O)(=O)c2ccccc2)c1	92%
Nc1cc(N)c2nc(-c3ccccc3)c(NCCc3ccc(Cl)c(Cl)c3)nc2c1	-10.5% (active)
COc1ccc(-c2nc(SCC(C)C)nc(N/N=C(/C)c3ccc(OC)c(OC)c3)c2C#N)cc1	89.4%
O=c1cc(C(F)(F)F)[nH]c(=S)[nH]1	94.1%
CCCC(=O)NNc1[nH]c(-c2cc(OC)c(OC)c(OC)c2)cc1C(=O)OCC	-11.1% (active)
O=C(O)c1ccc(P(=O)(O)O)c([N+](=O)[O-])c1	100%

Structure (SMILES)	growth
Cc1cc(C)cc(NCCC#N)c1	84.9%
CC(C)(C)c1ccc(S(=O)(=O)N[C@H]2CC[C@H]3[C@@H]4CCc5cc(O)ccc5[C@H]4CC[C@]23C)cc1	23%
Cc1ccc(CS/C(=C\c2ccc([N+](=O)[O-])cc2)C(=O)c2ccc(F)cc2)cc1	30.4%
Nc1nc(N)c2cc(CNc3ccc(Cl)c(Cl)c3)ccc2n1	1.98% (active)
Cc1ccc2c(C3C(C#N)=C(N)Oc4cc5ccccc5cc43)cc(=O)oc2c1 (stereo not given)	-14.2% (active)
COc1cc(C2CC(=O)Nc3c2cnn3C)cc(OC)c1OC (stereo not given)	97.6%
CCCCC[C@H]1C/C=C2/C(=O)C(Cl)=C[C@@H]2C/C=C\CCCC(=O)O1	-9.03% (active)
O=C(O)CSCc1nc2ccccc2[nH]1	136%
Cn1cc(-c2nn3cc(-c4ccccc4)nc3s2)c2ccccc21	84.8%
O=C(NCCNc1nccc(-n2ccc3cccnc32)n1)c1ccc(C(F)(F)F)cc1	107%
O=C(O)c1ccc2c(c1)nc(Nc1cccc(Cl)c1)c1ccncc12	-28.6% (active)
COc1nc(/C=C\Nc2ccc3c(c2)OCCOCCOCCOCCO3)nc(OC)n1	65.4%
COc1cc(-c2nc(-c3nnc(-c4cccnc4)o3)c3ccccn23)cc(OC)c1OC	95.7%
CC(=O)[C@H]1CC[C@]2(C)[C@@H]1CC[C@@H]1[C@@]3(C)CC(CCC#N)(CCC#N)C(=O)C(C)(C)[C@@H]3CC[C@]12C	103%
COc1cc(-c2nn(-c3ccc(Br)cc3)cc2CO)ccc1O	74.8%
CCOC(=O)CCN(C(=O)Nc1ccccc1)C1CCCCC1	113%
O=C(C[C@@]1(O)C(=O)Nc2c(Cl)ccc(Cl)c21)c1ccc(C2CC2)cc1	-17.8% (active)
C#CCn1cc(C=C2C(=O)NC(=O)NC2=O)c2cc(Cl)ccc21	59.9%
COc1cccc(/C=C2\SC(N3CCN(c4ccccn4)CC3)=NC2=O)c1	95.5%
Cc1[nH]nc(C(N)=O)c1[N+](=O)[O-]	129%
